# Nrf2 ARE act – activates Nrf2 signaling; AREc32 ARE-luciferase reporter (MCF7-derived line), luminescence, 24 h; Potency, µM (doses to about 46.1 µM), for the others: at the highest dose activation, usual class: activators; 410,000 compounds, 0.31% hits; also: potency is read from the fitted curve at half-maximal effect; % of control where 0% means no effect; nearly all actives have a fitted effect of over 65% in size
#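 Cells of the AREc32 ARE-luciferase line are plated in OPTI-MEM containing 5% FBS and left overnight at 37 deg C. Compounds are pinned in, incubation continues 24 hr, and firefly luciferase signal is then measured.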
# A549 tox-1 – kills or reduces viability of A549 cells in Nrf2 counter-screen; A549 ARE-Fluc cells, CellTiter-Fluor viability, 18-24 h; AID 504648; 390,000 compounds, 0.16% hits; Potency, µM (highest dose often 46 µM), for the others: at the highest dose activity change, negative = cytotoxicity, usual class: inhibitors; also: potency is read from the fitted curve at half-maximal effect; % is scaled to controls: 0 for no effect and ±100 for the full control effect
#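 Cytotoxicity counterscreen: CellTiter-Fluor fluorescence was measured in A549 ARE_Fluc cells after 18-24 h of compound exposure in a concentration series. The subsequent BugLite luminescent read reports ARE-luciferase activity.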
# Nrf2 inh – blocks Nrf2 signaling | A549 ARE-Fluc reporter, luciferase luminescence, 18-24 h | Potency, µM (titrated, usually from 46 µM), inactives show at the top dose activity change, negative = inhibition, hits mostly inhibitors | 360,000 compounds, 2.1% hits | AID 504444; also: potency is read from the fitted curve at half-maximal effect; % is scaled to controls: 0 for no effect and ±100 for the full control effect; nearly all actives have a fitted effect of over 60% in size
#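 Quantitative HTS in A549 cells stably bearing an antioxidant response element-firefly luciferase construct. Inhibition of Nrf2-driven transcription was scored by luminescence after 18-24 h of compound exposure at 37 °C.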
# IL-2 act – IL-2 activation; IL-2 activation reporter assay, cell-based qHTS; stimulated with anti-CD3/CD4/CD28 beads; in transgenic mouse T cells; activation, % (series mostly up to about 46 µM); 360,000 compounds, 0.065% hits; AID 652025; in the data active = activation above about 50%; inconclusive = mostly about 30% to 49%; also: 0% is about no effect
#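 First, unstimulated transgenic mouse T cells were exposed to compound for 60 min. Next, anti-CD3/anti-CD4-coated beads with anti-CD28 were added. Finally, after 18 h at 37 degrees C, EGFP and DsRed were imaged.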
# FLuc counter 3 – firefly luciferase inhibition, Nrf2 hit validation; shares compounds with Nrf2 inh; purified firefly luciferase, luminescence inhibition; Potency, µM (series often up to 57.5 µM), inactives show at the top dose activity change, negative = inhibition, hits mostly inhibitors; 1,400 compounds, 4% hits; also: potency is read from the fitted curve at half-maximal effect; % is scaled to controls: 0 for no effect and ±100 for the full control effect; nearly all actives have a fitted effect of over 65% in size
# Target sequence (P08659 whole entry, looked up): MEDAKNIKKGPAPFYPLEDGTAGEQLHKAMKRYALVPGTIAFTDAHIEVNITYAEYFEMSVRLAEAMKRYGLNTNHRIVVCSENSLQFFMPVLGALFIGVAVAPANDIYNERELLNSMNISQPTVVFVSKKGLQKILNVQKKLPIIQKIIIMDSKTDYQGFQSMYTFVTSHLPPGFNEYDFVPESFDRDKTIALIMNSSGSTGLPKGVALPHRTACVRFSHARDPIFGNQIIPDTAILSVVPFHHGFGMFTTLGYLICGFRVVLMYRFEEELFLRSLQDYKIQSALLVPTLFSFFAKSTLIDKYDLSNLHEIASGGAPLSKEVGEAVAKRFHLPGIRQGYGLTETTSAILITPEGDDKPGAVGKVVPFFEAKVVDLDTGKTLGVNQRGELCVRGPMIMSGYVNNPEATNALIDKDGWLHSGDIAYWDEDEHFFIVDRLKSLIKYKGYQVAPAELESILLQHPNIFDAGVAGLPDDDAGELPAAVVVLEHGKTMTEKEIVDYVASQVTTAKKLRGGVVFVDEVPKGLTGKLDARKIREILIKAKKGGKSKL
# A549 tox-2 – toxic to A549 ARE-Fluc cells in Nrf2 counterscreen; 1,400 compounds, 2% hits; shares compounds with Nrf2 inh; A549 ARE-Fluc cells, cytotoxicity counterscreen; Potency, µM (highest dose often 46.1 µM), without a hit: top-dose activity change, negative = cytotoxicity, most hits filed as inhibitors; AID 720523;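 also: potency is read from the fitted curve at half-maximal effect; cells exposed to compounds for 18 to 24 hours; % is scaled to controls: 0 for no effect and ±100 for the full control effect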
# Nrf2 ARE inh – confirmation of Nrf2 inhibitors in A549 ARE reporter cells; shares compounds with Nrf2 inh; A549 ARE-firefly luciferase reporter, luminescence; Potency, µM (top dose mostly 46.1 µM), inactives show at the highest dose activity change, negative = inhibition, hits mostly inhibitors; 1,400 compounds, 74% hits; AID 720524; also: potency is read from the fitted curve at half-maximal effect; % is scaled to controls: 0 for no effect and ±100 for the full control effect; nearly all actives have a fitted effect of over 65% in size
# Numbers without * were called inactive; ? = inconclusive; · = no result given; ! = not active in a repeat; [ ] = remark or other dose. Shown are actives, neighbours in structure and some others; about 2.3% of the full set was active somewhere. Unless noted, calls follow the shape of the dose curve; as a rule, active = well fitted curve in the direction sought with a large enough effect; inconclusive = small, poorly fitted or top-dose-only effect, or another doubt; inactive = no such curve, though single readings can be large; an effect the other way counts as inactive or inconclusive.
SMILES,Nrf2 ARE act,A549 tox-1,Nrf2 inh,IL-2 act,FLuc counter 3,A549 tox-2,Nrf2 ARE inh
Cc1c(N)cc[n+](CC(=O)c2ccccc2)c1C,-1%,-17%,4.1µM*,2,0%,-9%,15µM*
O=C(O)CNc1cccc(-c2nn3c(=O)cc(N4CCNCC4)nc3s2)c1,·,-2%,5%,·,·,·,·
Cc1ccc(N(CC2=NCCN2)c2cccc(O)c2)cc1,0%,?,7.3µM*!,2,-1%,-7%,10µM*
Cc1cc[n+](CC(=O)c2ccccc2)c2ccccc12,0%,-3%,-14%,0,·,·,·
Cc1ccc(NS(=O)(=O)c2cc3c(cc2-c2ccco2)NC(=O)CO3)cc1C,·,0%,0%,·,·,·,·
Cc1ccc(S(=O)(=O)NCC(=O)NCc2ccncc2)cc1,0%,1%,2%,0,·,·,·
COc1cccc(-c2nnc3n2N=C(c2c(OC)cccc2OC)CS3)c1,·,-2%,-9%,·,·,·,·
C[C@]12C=CC(=O)C=C1CC[C@@H]1[C@@H]2[C@@H](O)C[C@@]2(C)[C@H]1CC[C@]2(O)C(=O)CO,0%,-11%,0.058µM*,-1,3%,-2%,0.073µM*
CC(=O)Nc1cccc(-c2cnc(N)c(C(=O)c3cccnc3)n2)c1,-4%,?,5.2µM*,0,-14%,-23%,·
CCN1C(=O)/C(=C2/C=Cc3ccccc3N2CC)SC1=S,?,?,6%,0,·,·,·
CC(=O)OCC(=O)[C@@]12OC3(CCCC3)O[C@@H]1C[C@H]1[C@@H]3CCC4=CC(=O)C=C[C@]4(C)[C@@]3(F)[C@@H](O)C[C@@]12C,6%,-6%,?,-1,·,·,·
O=C(CSc1ccc(-c2ccco2)nn1)N1CCCCC1,?,4%,?,1,·,·,·
COc1nc(C#N)nc(N2CCCCC2)n1,·,-1%,-27%,·,·,·,·
Cc1cc(C)c(CN2CCN(C(=O)Cn3cnc4c(OCc5ccccc5)ncnc43)CC2)c(C)c1,1%,-14%,3.7µM*,-1,2%,-11%,6.5µM*
C/C(=N/NC(=O)c1ccc(C(C)(C)C)cc1)c1ccccn1,13%,?,5.8µM*,0,11µM*,?,?
CC1CCc2nc(-c3cc4ccc(O)cc4oc3=O)sc2C1 (stereo not given),·,?,2.3µM*,·,0.038µM*,191%,18µM*
CC/C(=N/NC(=O)c1ccc2c(c1)OCO2)c1ccccc1O,0%,-22%,5.2µM*,0,11µM*,-9%,-16%
O=S1(=O)N=C(Oc2ccc(-c3ccccc3)cc2)c2ccccc21,·,6%,16%,·,·,·,·
Cc1cccc(OCCn2c(CCNC(=O)C3CCCCC3)nc3ccccc32)c1,·,-3%,?,·,·,·,·
Cc1ccc(NS(=O)(=O)c2ccc3c(c2)N(C)CCO3)cc1C,·,0%,?,·,·,·,·
C[n+]1ccc(/C=C/c2c[nH]c3ccc(F)cc23)cc1,2%,?,1.2µM*,95*,1%,?,1.8µM*
N#Cc1ccc(NS(=O)(=O)c2ccc3c(c2)CCC(=O)N3)cc1,·,-3%,0%,·,·,·,·
N=c1ccn(Cc2ccc(F)cc2)cc1,-1%,-13%,2.3µM*,1,?,21µM*,23µM*
CC(=O)NCc1nnc2c3ccccc3c(-c3ccccc3)nn12,0%,-5%,-11%,1,·,·,·
Cc1cccc(-c2nnc3n2N=C(c2ccccc2)CS3)c1,2%,-3%,?,-3,·,·,·
SMILES,Nrf2 ARE act,A549 tox-1,Nrf2 inh,IL-2 act,FLuc counter 3,A549 tox-2,Nrf2 ARE inh
CCN1/C(=C/C=C/c2sc3ccccc3[n+]2CC)Sc2ccccc21,-1%,-5%,1.3µM*,0,?,12µM*,2.6µM*
O=C(CCCN1C(=O)/C(=C/c2ccccc2Cl)SC1=S)NNC(=O)c1ccc(Cl)cc1,-1%,0%,8.2µM*,-1,-5%,-22%,7.3µM*
COCC(C)n1c(-c2ccc3c(c2)NC(=O)CO3)csc1=Nc1ccc(OC(F)F)cc1 (stereo not given),12%,?,10µM*,-1,0%,-26%,9.2µM*
CCN(C(=O)CN(C)S(=O)(=O)c1ccc2c(c1)c(=O)n(C)c(=O)n2C)c1ccc(OC)cc1,0%,-3%,?,·,·,·,·
COc1ccc(S(=O)(=O)N2CCN(c3ccc(F)cc3)CC2)cc1OC,-1%,19%,6%,0,·,·,·
CNc1nc(-c2ccccc2)c(-c2ccccc2)s1,·,4%,?,·,·,·,·
CCOC(=O)c1ccccc1NC(=O)c1cnc(N2CCOCC2)c2ccccc12,4%,-18%,·,·,·,·,·
Cc1ccccc1/C=C/c1cccc[n+]1C,0%,-29%,1.8µM*,-1,2%,-28%,4.1µM*
CONC(=O)C[C@@H](C#N)NC(=O)[C@@H]1CCCN1C(=O)[C@@H](NC(=O)c1ccc(N)c(Cl)c1)C(C)(C)C,·,7%,2%,·,·,·,·
Cc1cc(C(=O)NC2CCCc3c2cnn3-c2ccc(C)c(C)c2)n(C)n1 (stereo not given),-1%,-21%,0.21µM*,-3,-7%,-11%,0.023µM*
O=C(Cc1nnc(-c2cc3ccccc3[nH]2)s1)Nc1cc(C(F)(F)F)ccc1Cl,·,-5%,3%,·,·,·,·

# High-throughput results deposited in PubChem by National Center for Advancing Translational Sciences (NCATS).
